Assay outcomes (PubChem BioAssay)
VP16 counter – VP16 counterscreen qHTS for inhibitors of ROR gamma transcriptional activity | Drosophila S2 Gal4-VP16 UAS-luciferase, luminescence, 20 h | Potency, µM (highest dose often 53.6 µM), hits mostly inhibitors | 310,000 compounds, 3.5% hits | AID 2546, 2010;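 also: Gal4-VP16 expression switched on by copper sulfate through the metallothionein promoter; nearly all actives have a fitted effect of over 50% in size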
RORg inh – qHTS for inhibitors of ROR gamma transcriptional activity | Nuclear receptor ROR-gamma (Mus musculus), P51450 | Drosophila S2 Gal4-RORgamma UAS-luciferase reporter, 20 h | Potency, µM (titrated, usually from 53.6 µM), most hits filed as inhibitors | 310,000 compounds, 5.4% hits; also: nearly all actives have a fitted effect of over 60% in size
Target sequence (P51450 whole entry, looked up, the tested form may be a part): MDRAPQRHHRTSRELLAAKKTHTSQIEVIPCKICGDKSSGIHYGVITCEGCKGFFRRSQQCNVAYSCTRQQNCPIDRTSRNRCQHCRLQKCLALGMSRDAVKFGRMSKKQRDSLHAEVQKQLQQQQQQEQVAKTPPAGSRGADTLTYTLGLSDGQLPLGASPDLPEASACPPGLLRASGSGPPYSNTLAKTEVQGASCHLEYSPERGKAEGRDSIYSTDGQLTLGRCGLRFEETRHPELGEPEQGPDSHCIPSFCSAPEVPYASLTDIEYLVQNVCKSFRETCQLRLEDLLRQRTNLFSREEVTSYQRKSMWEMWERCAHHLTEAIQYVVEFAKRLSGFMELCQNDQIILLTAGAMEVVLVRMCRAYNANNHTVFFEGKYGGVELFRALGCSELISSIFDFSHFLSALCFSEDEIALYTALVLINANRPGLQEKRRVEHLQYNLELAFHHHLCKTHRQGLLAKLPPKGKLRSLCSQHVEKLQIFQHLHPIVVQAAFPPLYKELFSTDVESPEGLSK
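Schneider cells (Drosophila), stable Gal4 DBD–ROR gamma + UAS-luc; 1 hr cmpd preincubation; Cu2+ induction 700 uM final; 20 hr ambient; luminescence.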
ATXN2 expr inh – Primary qHTS for Inhibitors of ATXN expression | HEK-293 ATXN2-luciferase reporter, luminescence, 24 h | Potency, µM (doses to about 57 µM), usual class: inhibitors | 360,000 compounds, 0.72% hits | AID 1745845, 2022; also: nearly all actives have a fitted effect of over 55% in size
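qHTS (up to 57 uM final) was run with 24 h compound exposure of reporter cells at 37 °C. Each well was multiplexed: SteadyGlo luminescence measured ATXN2-luciferase expression after a fluorogenic Gly-Phe-AFC viability readout (25 uM final).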
TGFb inhibitor – qHTS for Inhibitors of TGF-b; AID 588855, 2011; 410,000 compounds, 1.2% hits; HepG2 CAGA-GFP TGF-b/SMAD3 reporter, GFP fluorescence, 18 h; TGF-beta stimulated, 500 pg/mL final; Potency, µM (titrated, usually from 46.1 µM), hits mostly inhibitors; also: nearly all actives have a fitted effect of over 65% in size
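Inhibition was scored as loss of TGF-beta-induced (500 pg/mL final, 18 hours, 37 degrees C) GFP in HEPG2 cells carrying a CAGA-GFP reporter, in DMEM with 1% FBS. Well GFP was summed per cell; Activity was normalised to unstimulated and stimulated DMSO wells, then concentration-response fitting.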
HepG2 viability – qHTS for Inhibitors of TGF-b: Cytotox Counterscreen. AID 588856, 2011. HepG2 CAGA-GFP viability, ATP luminescence, 18 h. Potency, µM (top dose mostly 46.1 µM), hits mostly cytotoxic. 410,000 compounds, 0.76% hits
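CellTiter-Glo luminescence gave cytotoxicity after 18 hours at 37 degrees C. The cells were HepG2 CAGA-GFP in 1% FBS DMEM, stimulated with 500 pg/mL TGF-beta after compound addition. %Activity was normalised to no-cell wells (complete cell-killing) and DMSO (no toxicity), and curves were fitted and classified.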
ATXN viability – Viability Counterscreen for Primary qHTS for Inhibitors of ATXN expression; S2 cells (HEK-293 line with an ATXN2-luciferase reporter) viability, CellTiter-Fluor protease fluorescence, 24 h; Potency, µM (top dose mostly 56.7 µM), actives largely listed as cytotoxic; 400,000 compounds, 0.49% hits; also: nearly all actives have a fitted effect of over 40% in size
Numbers stand for hits; - = inactive; ? = inconclusive; . = no result given; ! = not confirmed by another sample; [ ] = dose if it differs, or a comment. In the library only some 6.3% were active in any assay of this set; here they are far more common. Calls follow the shape of the dose curve; as a rule, active = well fitted curve in the direction sought with a large enough effect; inconclusive = small, poorly fitted or top-dose-only effect, or another doubt; inactive = no such curve, though single readings can be large; an effect the other way counts as inactive or inconclusive.

SMILES	VP16 counter	RORg inh	ATXN2 expr inh	TGFb inhibitor	HepG2 viability	ATXN viability
COc1cc(OC)c2c(=O)c(O)c(-c3ccc(OC)c(OC)c3)oc2c1	?	2.8µM	.	.	.	.
CSc1cnn(Cc2ccccc2)c(=O)c1SCc1ccccc1	2.5µM	0.56µM	-	-	-	-
CC(C)c1ccc2oc3nc(N)c(C(=O)O)cc3c(=O)c2c1	3.98µM!	7.94µM	-	.	.	-
COc1cc2c3nnc(-c4ccc(F)cc4)c-3cn(Cc3cccc(C)c3)c2cc1OC	10µM	?	?	-	-	-
Cc1ccc(C(=O)NC(=S)NNC(=O)c2ccccc2)cc1	20µM	?	.	-	-	-
CCOc1ccc(CCNC(=O)Cc2ccc(NC(=O)N3CCSc4ncccc43)cc2)cc1	.	.	.	-	-	.
Cc1cccc2cc3c(NC(=O)c4ccccn4)nn(C)c3nc12	4µM	2µM	-	-	-	-
Cc1c(C(=O)OCc2nc3scc(-c4ccccc4)c3c(=O)[nH]2)cccc1[N+](=O)[O-]	-	?	-	-	-	-
Cc1cnc(NC(=O)Nc2cc(Br)c(C)cc2OC[C@@H]2CNCCO2)cn1	.	.	1.22µM	.	.	.
CN1CCN(c2cc(-c3cc(O)c4ncccc4c3)ccn2)CC1	.	.	10µM	?	-	?
CCOc1ccc2nc(NC3=NC(c4ccc(OC)cc4)CC(=O)N3)nc(C)c2c1 (configuration not stated)	?	?	8.9µM	?	-	8.9µM
C[C@@H]1CN([C@@H](C)CO)C(=O)Cc2cc(NC(=O)Nc3ccc(F)cc3)ccc2O[C@@H]1CN(C)Cc1ccc(Cl)c(Cl)c1	.	.	?	?	15.8µM	?
Cc1ccnn1CC(=O)N1CCOc2c(cc(-c3ncc(C(F)(F)F)cc3Cl)cc2OCC2CCCO2)C1 (configuration not stated)	.	.	.	.	.	-
O=C(/C=C/c1ccccn1)NCC1Cc2cccc(-c3ncccn3)c2O1 (configuration not stated)	.	.	.	.	.	-
O=C(Cc1cccs1)Nc1nc2c(s1)CCCC2	-	?	-	-	-	-
CCNC(=O)c1c(NC(=O)Cc2coc3ccc(CC)cc23)sc2c1CCCC2	.	.	-	-	-	-
Cc1cccc(NNC(=S)Nc2ccccc2)c1	.	.	.	?	-	?
CC1CCN(CCCn2c(=S)[nH]c3c(sc4ccccc43)c2=O)CC1	-	11.2µM	-	-	-	-
O=C(N/N=C/c1ccccc1O)NC12CC3CC(CC(C3)C1)C2	15.8µM	?	-	11.2µM	-	-
FC(F)(F)c1cccc(NC(=S)N2CCN(c3cccc(C(F)(F)F)c3)CC2)c1	-	11µM	-	-	-	-
CCC(C)c1ccccc1N1CC(C(=O)Nc2cccc(S(=O)(=O)N3CCOCC3)c2)CC1=O (configuration not stated)	?	?	-	?	-	-
CCn1c(C)cc(C(=O)CN2C(=O)c3ccccc3S2(=O)=O)c1C	.	.	?	-	-	-
COc1cc(/C=C2/SC(=S)NC2=O)ccc1OS(=O)(=O)c1ccc(C)cc1	?	?	-[11.3 µM]	15.8µM	-	-
CC(=O)N=c1sc2nc3ccccc3nc2n1N(C(C)=O)C(C)=O	?	10µM	-	?	-	-
Cc1cc(C(=O)CN2CCC(C)CC2)c(C)n1-c1ccc(F)cc1	?	10µM	-	-	-	-
SMILES	VP16 counter	RORg inh	ATXN2 expr inh	TGFb inhibitor	HepG2 viability	ATXN viability
O=[N+]([O-])c1ccc(NC(c2ccccc2)c2ccc3cccnc3c2O)cc1 (configuration not stated)	.	.	2.8µM	-	-	-
O=C(O)CC/C=C\CC[C@@H]1[C@@H](N2CCCCC2)[C@@H](O)C[C@@H]1OCc1ccc(-c2ccccc2)cc1	-	-	.	.	.	.
CC(=O)c1cnc(Nc2nc(C)c3cc(C)c(C)cc3n2)nc1C	-[0.365 µM]	3.5µM	-	-	-	-
COc1cc(C=c2c3ccccc3n3c2cc(-c2ccccc2)[n+]3C)cc(OC)c1OC	.	.	?	?	-	?
NC(Cc1ccc(C(F)(F)F)cc1)c1csc(Nc2ccc(C(=O)c3ccccc3)cc2)n1 (configuration not stated)	.	.	31.6µM	?	22.4µM	-
O=C(NC(Cc1nn[nH]n1)C(=O)OCc1ccccc1)OCc1ccccc1 (configuration not stated)	.	.	.	-	-	-
CCCCN(CC)C(=O)c1cc2c(=O)n3cccc(C)c3nc2n1C	.	.	.	-	-	.
CCOc1ccc(NC(=S)Nc2ccccc2C2(C)CC2)cc1	?	7.94µM	-	?	-	-
C(=N\Nc1nc(Nc2ccccc2)nc(N2CCCCC2)n1)/c1ccco1	12.6µM	2.24µM	.	.	.	.
Oc1ccccc1N=Nc1ccccc1O	-	1.4µM	.	?	-	0.89µM
CCOC(=O)CCN1C(=O)[C@H]2[C@H]3[C@H](O)[C@H](O)C/C(=N/OC/C=C(\C)CCC=C(C)C)[C@@H]3CC[C@@H]2C1=O	-[10 µM]	-[10 µM]	.	.	.	.
Cc1nn2cnnc2c(C)c1Cc1c(F)cccc1Cl	-	-	-	-	-	-
CCC[C@H](CN[C@@H](CNC)[C@H](C)CC)NCCc1cc(C(F)(F)F)cc(C(F)(F)F)c1	?	?	?	15.8µM	22.4µM	.
CCCCn1c(NC(=O)C2CCCCC2)nc2ccccc21	2.8µM	1.3µM	-	?	-	-
COCCN(CCOC)Cc1cc(=O)oc2cc(C)cc(C)c12	.	.	-	-	-	-
Cc1sc2ccccc2[n+]1CCCC[n+]1c(C)sc2ccccc21	.	.	.	?	-	.
CCCN(C)CCCOc1cc2nc(N3CCCN(C)CC3)nc(NC3CCN(C)CC3)c2cc1OC	.	.	.	14µM	-	.
Fc1ccc(NC(=S)NN=Cc2ccccc2Cl)cc1	.	.	-	-	-	-
Cc1nc2ccc(C(=O)N3CCOc4ccc(CN5CCOCC5)cc4C3)cc2nc1C	.	.	.	.	.	-
CCCCNC(=S)Nc1ccc(F)cc1	?	13µM	-	-	-	-
CS(=O)(=O)c1ccc(C(=O)OCC(=O)Nc2ccc(OC(F)(F)F)cc2)cc1[N+](=O)[O-]	.	.	.	?	-	.
CC1(C)CC(=O)c2sc(NC(=O)c3cccs3)nc2C1	5.6µM	5µM	?	-	-	-
CCOc1ccc2nc(C)cc(Nc3ccccc3OCC)c2c1	.	.	?	?	-	?
CCn1c(=S)[nH]c2cc(Cl)ccc21	25µM	5.6µM	-	-	-	-
COc1cc(-c2oc3cc(O)cc(O)c3c(=O)c2O)ccc1O	-	-	.	-	-	.
CN(C)CCNC(=S)Nc1cccc(Cl)c1	-	-	-	-	-	-
S=C(NCC1CC1)N/N=C/c1ccccc1Cl	?	5.62µM	-	-	-	-
Cc1cccc(OCC(=O)NCC(=O)N/N=C/c2ccc(O)cc2O)c1	-	?	.	?	-	-
C#CCOCCOCCOCCNc1nc(N2CCN(C(=O)CCCCCCCCCCNC(=O)[C@H](CCCCN)n3cc(CCCC(=O)O)nn3)CC2)nc(N2CCN(C(=O)CCCCCCCCCCNC(=O)[C@@H]([C@H](C)O)n3cc(C)nn3)CC2)n1	.	.	-	11.2µM	-	-
COc1cc(Br)c(C[N+]2(CCOCCC3CCC4CC3C4(C)C)CCOCC2)cc1OC (configuration not stated)	.	.	.	.	.	-
